Hits are enriched below; roughly 9.8% of the tested compounds scored in any of these assays.
HttQ103 aggreg: reduces HttQ103-GFP aggregates in PC12 cells | PC12 HttQ103-GFP aggregates, Acumen cytometry, 40 h | Potency, µM (series often up to 46.1 µM), for the others: top-dose activity change, negative = inhibition, usual class: inhibitors | hit rate 1.1% among 220,000; active = well fitted curve in the direction sought with a large enough effect; inconclusive = small, poorly fitted or top-dose-only effect, or another doubt; inactive = no such curve, though single readings can be large; an effect the other way counts as inactive or inconclusive; note: potency is the fitted concentration of half-maximal effect; % is set by controls: 0 for no effect and ±100 for the full control effect; nearly all actives have a fitted effect of over 60% in size
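PC12 cells stably carrying ecdysone-inducible HTT exon 1 Q103–GFP were induced with tebufenozide (100 nM final) and treated with library compounds in titration. GFP aggregates in lysates were counted by laser scanning cytometry.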
HTT cytoprotect: Huntington cell model cytoprotection by ATP luminescence; hit rate 0.14% among 230,000; PC12 HTT-Q103 induced, cytoprotection, ATP luminescence, 40 h; Potency, µM (top dose mostly 56.4 µM), for inactives: cytoprotection (ATP increase), actives largely listed as activators; active = well fitted curve in the direction sought with a large enough effect; inconclusive = small, poorly fitted or top-dose-only effect, or another doubt; inactive = no such curve, though single readings can be large; an effect the other way counts as inactive or inconclusive; note: potency is the fitted concentration of half-maximal effect; % of control where 0% means no effect; nearly all actives have a fitted effect of over 45% in size
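ATP quantification (ATPlite) reports survival of PC12 cells in which tebufenozide, 100 nM final, switches on Htt exon 1 with 103 glutamines linked to GFP; compounds are titrated.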
ALDH1A1 inh: ALDH1A1 (human) enzyme inhibition; Potency, µM (titrated, usually from 75.3 µM), for the others: at the top dose activity, negative = inhibition, actives largely listed as inhibitors; P00352; hit rate 7.3% among 220,000; Purified ALDH1A1, NADH fluorescence, propionaldehyde substrate;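 note: potency is the fitted concentration of half-maximal effect; plate controls were no enzyme wells and a reference inhibitor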
KDM4E inh: blocks human JMJD2E demethylase activity; JMJD2E catalytic domain, FDH-coupled NADH fluorescence (FDH is formaldehyde dehydrogenase); B2RXH2; hit rate 1.6% among 230,000; AID 2147; Potency, µM (doses to about 57.1 µM), for inactives: at the top dose activity change, negative = inhibition, hits mostly inhibitors;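 note: potency is the fitted concentration of half-maximal effect; 0% = wells with enzyme and -100% = buffer wells without enzyme; nearly all actives have a fitted effect of over 50% in size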
Target sequence (B2RXH2 1-337 limits assumed): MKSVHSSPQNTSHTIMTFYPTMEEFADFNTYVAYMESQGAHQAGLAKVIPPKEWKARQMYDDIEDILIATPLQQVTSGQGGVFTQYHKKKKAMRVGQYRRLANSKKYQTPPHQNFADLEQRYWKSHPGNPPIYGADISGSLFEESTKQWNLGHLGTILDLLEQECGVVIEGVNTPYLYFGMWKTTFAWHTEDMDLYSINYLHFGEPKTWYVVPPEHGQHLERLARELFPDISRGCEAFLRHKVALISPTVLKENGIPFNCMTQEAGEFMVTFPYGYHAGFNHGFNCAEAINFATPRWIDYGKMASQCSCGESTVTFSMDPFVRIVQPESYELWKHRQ
HPGD block: blocks human HPGD enzyme activity | P15428 | AID 894 | purified HPGD, NADH fluorescence kinetic, PGE2 substrate | hit rate 4.3% among 150,000 | Potency, µM, for the others: at the highest dose activity change, negative = inhibition, usual class: inhibitors; note: potency is the fitted concentration of half-maximal effect; % is set by controls: 0 for no effect and ±100 for the full control effect
Target sequence (P15428 whole entry, looked up): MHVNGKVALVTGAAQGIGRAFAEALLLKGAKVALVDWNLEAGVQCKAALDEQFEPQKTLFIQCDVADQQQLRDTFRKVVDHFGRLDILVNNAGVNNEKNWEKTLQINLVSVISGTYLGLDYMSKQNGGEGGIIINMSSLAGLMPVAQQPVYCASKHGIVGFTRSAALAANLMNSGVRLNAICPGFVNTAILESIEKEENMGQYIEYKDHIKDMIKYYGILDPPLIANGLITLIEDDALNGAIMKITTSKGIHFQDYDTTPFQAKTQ
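NADH formation kinetics: reaction with 30 uM PGE2 and 1 mM NAD+ (final), 20 nM enzyme, Tris-HCl pH 8 with Tween 20, after 15 min compound preincubation at room temperature. Fluorescence change, last versus first of five reads.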
CBFb RUNX1 block: CBF-beta/RUNX1 interaction disruption | AlphaScreen CBFb-His/RUNX1-biotin binding, biochemical | Potency, µM (top dose mostly 59.8 µM), inactives show at the highest dose activity, negative = inhibition, hits mostly inhibitors | 230,000 tested, under 10 active | AID 1477; active = well fitted curve in the direction sought with a large enough effect; inconclusive = small, poorly fitted or top-dose-only effect, or another doubt; inactive = no such curve, though single readings can be large; an effect the other way counts as inactive or inconclusive; note: % of control where 0% means no effect
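Interaction loss through any mechanism counts as activity. Pre-formed complex of His-CBF-beta and biotin-RUNX1 (30 nM apiece) is incubated with compound 15 min, then with 50 ng nickel and 50 ng streptavidin beads for 90 min before AlphaScreen detection.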
* hit, by the source's call; ? = inconclusive; / = no result shown; [ ] = remark or other dose. Unless noted, calls come from the whole dose curve; as a rule, active = well fitted inhibition curve with a large enough effect (not every such curve was filed as active); inconclusive = small, poorly fitted or top-dose-only effect, or another doubt; inactive = no such curve, though single readings can be large or run the other way.

SMILES	HttQ103 aggreg	HTT cytoprotect	ALDH1A1 inh	KDM4E inh	HPGD block	CBFb RUNX1 block
CNC(=O)C1=C(C)NC(=S)NC1c1cccs1 (stereo unspecified)	-2.6%	2.8%	-2.3%	4.4%	/	7.4%
O=C(Cc1ccc(Cl)cc1)Nc1ccc2c(c1)C(=O)NC2=O	2.8%[9.22 µM]	-6.2%[10 µM]	0.3%	?	/	3.1%
CN1CCN(c2ncncc2-c2cccnc2)CC1	/	4.5%	?	/	/	/
CN(C)c1ncnc2c1ncn2C1OC(CO)C(O)C1O (stereo unspecified)	4.47µM*	-103.4%	6.8%	-5.8%	-7.9%	-8.2%
CC1CCCC(NC(=O)COC(=O)c2cc(S(=O)(=O)N3CCCCC3)ccc2N2CCOCC2)C1C (stereo unspecified)	24.6%	-12.8%	10µM*	-3.2%	-8.1%	1.9%
CN1CCN(C(=O)C2CCC(CNS(=O)(=O)c3cccc4cccnc34)CC2)CC1 (stereo unspecified)	-11.9%	-1.3%	0.0%	1.4%	15.8µM*	-1.2%
COC(=O)c1ccc(COC(=O)c2ccc(N(C)C)cc2)cc1	-8.5%	-55.2%	25.1µM*	?	?	4.7%
Cc1[nH]c(=S)sc1Cc1ccc(F)cc1	4.3%	4.5%[10 µM]	?	-4.4%	15.8µM*	0.0%
COc1cc(CNc2ccc(N3CCCC3)cc2)cc(Cl)c1OC	/	/	?	14.1µM*	/	-0.6%
O=C1CCC[C@@H](C(C(=O)OCc2ccccc2)C(=O)OCc2ccccc2)C1	/	-16.1%[10 µM]	-23.1%[13.5 µM]	/	/	7.9%[13.1 µM]
Nc1ccc(-c2nc3nc(N)nc(N)c3nc2-c2ccc(N)cc2)cc1	-6.9%[9.22 µM]	6.0%[10 µM]	9.5%	-1.3%	/	1.1%
Nn1cnnc1N/N=C\c1ccc(-c2ccccc2[N+](=O)[O-])o1	-18.2%	-17.5%[10 µM]	25.1µM*	4.47µM*	-21.6%	-6.2%
Nc1nnc(Cc2ccc(Cl)c(Cl)c2)s1	5.62µM*	-2.8%	?	5.1%	-18.8%	3.5%
CCOC(=O)C1=C(C)N(C)C(=S)NC1c1ccc(Cl)cc1 (stereo unspecified)	20µM*	/	-0.9%	-3.6%	-4.2%	-14.5%
COC(=O)NC(C)N1C(=O)C2C3C=CC(C3)C2C1=O (stereo unspecified)	-9.2%	-52.2%	-3.9%	-1.2%	/	-3.0%
COc1ccc(N2CCC(CNC(=S)Nc3cc(C)cc(C)c3)C2)cc1 (stereo unspecified)	23.8%[9.22 µM]	15.9%[10 µM]	/	0.3%	/	?
Cc1ccc(-c2cc(C(=O)NCc3ccccn3)c3ccccc3n2)cc1	-3.2%	-16.5%[10 µM]	?	?	?	9.4%
OC[C@H]1O[C@@](CO)(O[C@H]2O[C@H](CO)[C@@H](O)[C@H](O)[C@H]2O)[C@@H](O)[C@@H]1O	24.7%	11.1%	/	/	/	/
Cc1nc(S/C(=C/c2ccc(-c3cc(Cl)ccc3C)o2)C(=O)O)n[nH]1	12.6%[9.22 µM]	-8.6%[10 µM]	/	5.01µM*	/	-7.8%
CCCn1c(SCC(=O)Nc2ccccc2Cl)n[nH]c1=O	18.9%[9.22 µM]	4.3%[10 µM]	/	-0.9%	/	9.7%
CCCNC(=O)CN(c1ccc(F)cc1)S(=O)(=O)c1ccc2c(c1)OCCO2	8.7%	-3.7%	-4.0%	5.0%	-6.2%	5.3%
O=C(CN1C(=O)C2C3C=CC(C3)C2C1=O)N1CC=C(c2ccccc2)CC1 (stereo unspecified)	-13.4%	-4.5%	-10.6%	5.2%	-5.6%	1.0%
O=C1C2C3C=CC(C2C(=O)N1C1CCCCC1)C1C(=O)N(C2CCCCC2)C(=O)C31 (stereo unspecified)	27.3%	3.8%	2.82µM*	7.6%	-1.4%	3.1%
CCC(CO)NCc1ccc2c(c1)n(C)c(=O)n2C (stereo unspecified)	1.2%	-5.1%	-2.5%	1.0%	/	7.0%
Cc1ccc(S(=O)(=O)c2nc(C)oc2N2CCOCC2)cc1	-3.4%[9.22 µM]	19.4%[10 µM]	-8.6%	-15.5%	/	-3.3%
SMILES	HttQ103 aggreg	HTT cytoprotect	ALDH1A1 inh	KDM4E inh	HPGD block	CBFb RUNX1 block
O=C(NCCCN1CCOCC1)c1ccc(Br)cc1	-6.2%	-12.2%	0.0%	4.4%	-9.8%	-3.2%
O=C(CSc1ncnc2[nH]ncc12)Nc1cccc(Oc2ccccc2)c1	-11.0%	-42.3%	20µM*	-4.6%	/	-3.4%
COc1ccccc1NC(=O)CNC(=O)c1ccccc1	9.9%	0.7%	3.2%	0.8%	-18.0%	2.5%
Cc1ccc(S(=O)(=O)NNC(=O)c2ccccc2O)cc1	12.8%	0.0%[10 µM]	-2.8%	-20.2%	?	-13.7%
CC(=O)NC1C(c2nc3ccccc3s2)=C(c2ccccc2)C(=O)N1c1ccc(C)cc1 (stereo unspecified)	9.9%	-8.6%[10 µM]	7.94µM*	-11.1%	-24.3%	-11.4%
CCOC(=O)Cc1nnc2c(Nc3ccccc3F)nc3nonc3n12	15.8µM*	-0.8%[10 µM]	4.2%	5.3%	-1.5%	2.9%
COc1ccc(C(CC(=O)NCc2ccccc2)Sc2n[nH]c(-c3ccccc3)n2)cc1 (stereo unspecified)	4.0%	7.2%[10 µM]	9.5%	8.2%	7.94µM*	-6.4%
CC[C@](C)(CN(C)C)OC(=O)c1ccccc1	0.7%[20.6 µM]	-4.9%[40.3 µM]	9.1%[20.9 µM]	-0.8%[25.5 µM]	-0.6%	4.9%[21.7 µM]
C/C=C/C=C/C=O	/	3.4%	25.1µM*	/	-8.1%	-3.0%[21.7 µM]
COc1ccccc1NC(=S)NNC(=O)c1nn(C)c(C)c1Br	-7.1%	10.0%[10 µM]	?	7.94µM*	-11.0%	?
Cc1onc(-c2ccccc2)c1C(=O)Nc1cccc(OC(C)C)c1	-8.2%	12.2%	1.4%	3.2%	-8.7%	12.7%
CCN(CCNC(=O)C1CCN(S(=O)(=O)c2cccc3cccnc23)CC1)c1ccccc1	-3.2%	0.2%	39.8µM*	11.5%	-18.0%	-2.2%
CCOC(=O)CSc1nc2sc3c(c2c(=O)[nH]1)CCCC3	-22.9%	-4.3%	0.3%	2.3%	15.8µM*	3.9%
CCCc1cc(=O)[nH]c(SCC)n1	11.2%	42.7%	3.4%	-1.1%	-9.5%	-3.4%
O=c1oc2cc(N=Cc3ccc4c(c3)OCO4)ccc2c2ccccc12	/	-4.4%[10 µM]	?	/	-13.9%	/
CN(C)C(=S)NC(C)(C)C	4.7%[9.22 µM]	3.7%[10 µM]	2.8%	-0.4%	/	-0.7%
CCCCNC(=O)NCCN1CCOCC1	-1.0%[9.22 µM]	-9.1%[10 µM]	/	8.1%	/	-3.8%
N#Cc1c(NC(=O)c2ccc(Cn3cc(Br)cn3)o2)sc2c1CCCCC2	?	-14.3%	?	?	-23.7%	13.0%
Cc1ccc(N2C(=O)C3C4C=CC(CNC(=S)Nc5cccc(Cl)c5)(O4)C3C2=O)cc1 (stereo unspecified)	8.0%	23.5%[10 µM]	1.58µM*	1.7%	-28.3%	-1.6%
Cc1ccc(C2Nc3ccc4ccccc4c3C3=C2C(=O)CC(C)(C)C3)o1 (stereo unspecified)	-11.8%	-9.8%[10 µM]	?	?	?	17.2%
C=CCc1cccc(/C=N/NC(=O)C(C)Nc2ccc(C)cc2)c1O (stereo unspecified)	8.91µM*	9.0%[10 µM]	-4.5%	?	-9.1%	-4.6%
CN1CCN(C(=O)c2ccc3c(c2)NC(=O)C(C)(C)O3)CC1	-3.4%	-7.4%[10 µM]	-4.2%	1.0%	8.91µM*	4.6%
